According to PubChem BioAssay (Tox21):
Where “and” joins values, the source holds several entries; their conditions need not be identical. Equal entries are not always repeated. Records with an inconclusive call do not appear. Entries that show only a call come without a potency. Some structures have more than one record in an assay (separate samples or runs), and their calls can disagree. Calls of active or inactive are those of the source. Unless noted, calls come from the whole dose curve; as a rule, active = well fitted curve in the direction sought with a large enough effect in the repeat runs; inconclusive = weak or mixed curves; inactive = no such curve, though single readings can be large; an effect the other way counts as inactive or inconclusive.

What was measured:
[1] = qHTS assay to identify small molecule antagonists of the constitutive androstane receptor (CAR) signaling pathway - cell viability counter screen (AID 1224837); note: nearly all actives have a fitted effect of over 45% in size
How it was run: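 HepG2 cells stably carrying hCAR and CYP2B6-2.2kb reporter, stimulated with 50 nM CITCO and compounds at 15 concentrations for 23 h at 37 C. Viability measured by CellTiter-Fluor fluorescence.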

[2] = molecular target: Nuclear receptor subfamily 1 group I member 3 (Homo sapiens) (UniProt Q14994); assay: qHTS assay to identify small molecule antagonists of the constitutive androstane receptor (CAR) signaling pathway (AID 1224838); note: nearly all actives have a fitted effect of over 40% in size
How it was run: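 HepG2 cells stably carrying hCAR and a CYP2B6-2.2kb luciferase reporter, seeded 4 hrs before compound (15 concentrations). Stimulated with 50 nM CITCO for 24 hr at 37 C. ONE-Glo luminescence read after 30 min at room temperature.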

[3] = molecular target: Nuclear receptor subfamily 1 group I member 3 (Homo sapiens) (UniProt Q14994); assay: qHTS assay to identify small molecule agonists of the constitutive androstane receptor (CAR) signaling pathway (AID 1224839); note: nearly all actives have a fitted effect of over 15% in size
How it was run: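 Using human hepatoma HepG2 cells engineered with hCAR and a CYP2B6-2.2kb reporter, 15-concentration compound series were incubated 24 h alongside PK11195 at 0.75 uM final, with luminescence quantified afterwards.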

[4] = qHTS assay to identify small molecule antagonists of the estrogen related receptor signaling pathway with the pleiotropic PPARgamma coactivator (PGC) from Tox21 10K library - cell viability counter screen (AID 1224840; active = well fitted cell-killing curve with a large enough effect in the repeat runs, not every such curve was filed as active; note: nearly all actives have a fitted effect of over 40% in size)
How it was run: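 PGC/ERR cells (2,000/well) plated 6 h, then compound-treated for 17.5 h at 37 C. Viability measured by CellTiter-Fluor fluorescence after 30 min at 37 C, multiplexed with the pathway assay.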

[5] = molecular target: Thyrotropin receptor (Homo sapiens) (UniProt P16473); assay: qHTS assay to identify small molecule agonists of the thyroid stimulating hormone receptor (TSHR) signaling pathway (AID 1224843; calls by dose curve; note: nearly all actives have a fitted effect of over 45% in size)
How it was run: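 HEK293 cells stably bearing the thyrotropin receptor were plated at 800 cells/well and challenged with compound (30 min, RT). Accumulated cAMP was quantified via cAMP-d2 competing for cryptate-tagged antibody.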

[6] = qHTS assay to identify small molecule agonists of the hypoxia (HIF-1) signaling pathway - cell viability counter screen (AID 1224844; calls by dose curve; note: nearly all actives have a fitted effect of over 50% in size)
How it was run: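 HRE-bla ME-180 cells, 2,000/well in 0.5% dialyzed FBS medium, treated 17 h at 37C with compounds. Viability read in the same wells as the bla reporter, by CellTiter-Glo luminescence after 30 min at room temperature.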

[7] = qHTS assay to identify small molecule agonists of H2AX (AID 1224845; active = well fitted activation curve with a large enough effect in the signal ratio in the repeat runs, not every such curve was filed as active; the % refers to the signal ratio; note: potency is the fitted concentration of half-maximal effect)
How it was run: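 Phospho-H2AX Ser139 measured by HTRF (ex 320 nm; em 665 and 620 nm) after 24 hr antibody incubation. Compounds, 15 concentrations, 0.76% DMSO, were applied to CHO-K1 cells for 3hr at 37C before lysis.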

[8] = qHTS assay to identify small molecule agonists of the hypoxia (HIF-1) signaling pathway (AID 1224846; active = well fitted activation curve with a large enough effect in the signal ratio in the repeat runs, not every such curve was filed as active; the % refers to the signal ratio)
How it was run: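 HRE-bla ME-180 beta-lactamase reporter cells in medium with 0.5% dialyzed FBS, pre-incubated 5 h then exposed to compounds 17 h at 37C, 5% CO2; reporter induction read with CCF4-AM FRET substrate.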

[9] = qHTS assay to identify small molecule agonists of H2AX - cell viability counter screen (AID 1224847; calls by dose curve;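 note: wild-type CHO-K1 cells; top concentration of the series differs between compounds; nearly all actives have a fitted effect of over 30% in size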)
How it was run: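 After overnight plating of 1000 CHO-K1 cells per well, a 15-concentration compound series was applied for 3 hr at 37C. Luminescence from CellTiter-Glo, read following 30 min at room temperature, reflected cell viability.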

[10] = qHTS RealTime-Glo MT Cell Viability Assay in HepG2 cells - 24 hour (AID 1224867); note: nearly all actives have a fitted effect of over 50% in size
How it was run: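 Luminescence read-out: viable HepG2 cells reduce a prosubstrate to a NanoLuc substrate, giving a signal proportional to live cell number. Reads taken at 0, 8, 16, 24, 32 and 40 h of compound exposure at 37 C.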

[11] = qHTS RealTime-Glo MT Cell Viability Assay in HEK293 cells - 32 hour (AID 1224868); note: nearly all actives have a fitted effect of over 50% in size; note: potency is the fitted concentration of half-maximal effect
How it was run: (§1)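 Nonlytic real-time viability readout: viable cells convert prosubstrate to NanoLuc substrate, giving luminescence proportional to live cell number. HEK293, 600 cells/well, compound added after 5 h, continuous culture at 37 C.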

[12] = A CellTox Green Cytotoxicity Assay to monitor cytotoxicity in HEK293 cells - 0 hour (AID 1224869); note: nearly all actives have a fitted effect of over 50% in size
How it was run: (§2)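 HEK293 cells, 600/well, were preincubated 5 hours and then exposed to compounds at 37 C for up to 40 hours. A cell-impermeant cyanine dye staining dead-cell DNA was read by fluorescence at 0, 8, 16, 24, 32 and 40 h time points.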

[13] = qHTS RealTime-Glo MT Cell Viability Assay in HepG2 cells - 40 hour (AID 1224870); note: nearly all actives have a fitted effect of over 50% in size
How it was run: (§3)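 Real-time viability: cells seeded at 600 per well together with NanoLuc and cell-permeant prosubstrate, compounds added after 5 h incubation. Luminescence tracked at 0, 8, 16, 24, 32 and 40 h of exposure.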

[14] = A CellTox Green Cytotoxicity Assay to monitor cytotoxicity in HEK293 cells - 40 hour (AID 1224871); note: nearly all actives have a fitted effect of over 45% in size; note: potency is the fitted concentration of half-maximal effect
How it was run: as §2

[15] = qHTS RealTime-Glo MT Cell Viability Assay in HEK293 cells - 16 hour (AID 1224872); note: nearly all actives have a fitted effect of over 50% in size; note: potency is the fitted concentration of half-maximal effect
How it was run: as §1

[16] = qHTS RealTime-Glo MT Cell Viability Assay in HepG2 cells - 8 hour (AID 1224873); note: nearly all actives have a fitted effect of over 55% in size
How it was run: as §3

[17] = qHTS RealTime-Glo MT Cell Viability Assay in HEK293 cells - 40 hour (AID 1224874); conditions: RealTime-Glo luminescence; max response: stronger effect = lower value; note: nearly all actives have a fitted effect of over 50% in size; note: potency is the fitted concentration of half-maximal effect
How it was run: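 600 cells/well were plated with the nonlytic NanoLuc/prosubstrate reagent, pre-incubated 5 h, then given 23 nL of compound in DMSO. Incubation at 37 C for 40 h, with luminescence from viable-cell-reduced substrate read repeatedly from 0 h.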

[18] = qHTS assay to identify small molecule agonists of the estrogen related receptor signaling pathway with the pleiotropic PPARgamma coactivator (PGC) from Tox21 10K library (AID 1224842); note: nearly all actives have a fitted effect of over 15% in size
How it was run: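 Luminescence from One-Glo (30 min, room temperature) measured after PGC/ERR cells had 18 h at 37 C with pinned compound (23 nL in DMSO). Cells had been seeded at 2,000 per well and pre-incubated 6 h.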

[19] = qHTS assay to identify small molecule antagonists of the estrogen related receptor (ERR) signaling pathway from Tox21 library (AID 1224848); note: nearly all actives have a fitted effect of over 50% in size; note: potency is the fitted concentration of half-maximal effect
How it was run: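 Reading was by luminescence 30 min after ONE-Glo addition. Before that, ERR cells at 2,000 per well had rested 6 h at 37 C/5% CO2 and then received pin-tooled compounds in DMSO for 18 h at 37 C.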

[20] = qHTS assay to identify small molecule agonists of the estrogen related receptor (ERR) signaling pathway from Tox21 library (AID 1224849; calls by dose curve; note: nearly all actives have a fitted effect of over 15% in size); conditions: ERR reporter cell line, ONE-Glo luciferase, 18 h
How it was run: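 ERR reporter cells (NTP line) pre-incubated 6 hours at 37 C, then exposed to compounds for 18 hours at 37 C. ONE-Glo luciferase luminescence was read after 30 minutes at room temperature.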

Chain of Nuclear receptor subfamily 1 group I member 3 (Homo sapiens) (Q14994 whole entry, looked up): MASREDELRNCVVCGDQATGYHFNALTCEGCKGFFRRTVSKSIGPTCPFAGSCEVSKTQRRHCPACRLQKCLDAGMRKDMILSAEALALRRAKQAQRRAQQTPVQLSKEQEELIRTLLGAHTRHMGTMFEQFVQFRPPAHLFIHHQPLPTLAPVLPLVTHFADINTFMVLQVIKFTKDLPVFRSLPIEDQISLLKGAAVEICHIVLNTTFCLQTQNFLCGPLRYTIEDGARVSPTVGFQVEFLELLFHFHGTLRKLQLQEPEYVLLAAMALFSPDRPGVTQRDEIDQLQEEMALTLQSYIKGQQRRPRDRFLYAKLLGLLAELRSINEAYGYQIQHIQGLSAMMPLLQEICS
Chain of Thyrotropin receptor (Homo sapiens) (P16473 whole entry, looked up): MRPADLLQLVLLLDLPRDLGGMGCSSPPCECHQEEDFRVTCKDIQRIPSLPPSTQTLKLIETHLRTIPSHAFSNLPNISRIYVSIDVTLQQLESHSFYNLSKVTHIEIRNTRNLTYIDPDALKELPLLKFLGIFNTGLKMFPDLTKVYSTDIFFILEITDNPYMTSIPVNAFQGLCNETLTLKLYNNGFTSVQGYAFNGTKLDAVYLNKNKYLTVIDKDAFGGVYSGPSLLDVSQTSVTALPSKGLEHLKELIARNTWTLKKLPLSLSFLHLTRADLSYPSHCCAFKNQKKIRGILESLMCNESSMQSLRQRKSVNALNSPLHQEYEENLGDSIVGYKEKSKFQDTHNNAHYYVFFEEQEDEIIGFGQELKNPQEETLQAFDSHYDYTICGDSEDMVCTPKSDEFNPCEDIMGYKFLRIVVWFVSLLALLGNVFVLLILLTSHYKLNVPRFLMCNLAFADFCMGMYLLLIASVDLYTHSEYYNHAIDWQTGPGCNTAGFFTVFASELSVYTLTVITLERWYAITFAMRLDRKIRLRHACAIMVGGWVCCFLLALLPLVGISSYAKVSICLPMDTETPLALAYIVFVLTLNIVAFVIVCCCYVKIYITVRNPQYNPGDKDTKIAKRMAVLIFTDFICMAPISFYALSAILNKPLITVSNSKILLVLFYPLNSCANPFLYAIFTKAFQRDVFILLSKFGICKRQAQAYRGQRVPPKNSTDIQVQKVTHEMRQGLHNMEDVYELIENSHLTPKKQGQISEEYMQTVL

## CCC(=O)C(CC(C)N(C)C)(c1ccccc1)c1ccccc1 (configuration not stated)
[1]
  Potency: inactive
[2]
  Potency: inactive
[3]
  Potency: inactive
[4]
  Potency: inactive
[5]
  Potency: inactive
[6]
  Potency: inactive
[7]
  Potency: inactive
[8]
  outcome: inactive
[9]
  Potency: inactive
[10]
  Potency: inactive
[11]
  Potency: 24.4 µM (active)
[12]
  Potency: inactive
[13]
  Potency: inactive
[14]
  Potency: inactive
[15]
  Potency: inactive
[16]
  Potency: inactive
[17]
  Potency: 24.4 µM (active)

## O=P1(N(CCCl)CCCl)NCCCO1 (configuration not stated)
[1]
  Potency: inactive
[2]
  Potency: inactive
[3]
  Potency: inactive
[4]
  Potency: inactive
[18]
  Potency: inactive
[5]
  Potency: inactive
[6]
  Potency: inactive
[7]
  Potency: inactive
[9]
  Potency: inactive
[19]
  Potency: inactive
[20]; at 42.5 µM (top of the series)
  activity change, positive = activation: -7.16% (inactive)
[20]; at 92.4 µM (top of the series)
  activity change, positive = activation: -1.25% (inactive) and 0.0597% (inactive)
[10]
  Potency: inactive
[11]
  Potency: inactive
[12]
  Potency: inactive
[13]
  Potency: inactive
[14]
  Potency: inactive
[15]
  Potency: inactive
[16]
  Potency: inactive
[17]
  max response: 4.44% (inactive) and 0.328% (inactive) and -5.68% (inactive)

## O=[N+]([O-])O
[1]
  Potency: inactive
[4]
  Potency: inactive
[5]
  Potency: inactive
[6]
  Potency: inactive
[7]
  Potency: inactive
[8]
  outcome: inactive
[9]
  Potency: inactive
[10]
  Potency: inactive
[11]
  Potency: inactive
[12]
  Potency: inactive
[13]
  Potency: inactive
[14]
  Potency: inactive
[15]
  Potency: inactive
[16]
  Potency: inactive

## C[C@]12CCC(=O)C=C1CC[C@@H]1[C@@H]2CC[C@]2(C)C(=O)CC[C@@H]12
[1]
  Potency: inactive
[2]
  Potency: inactive
[3]
  Potency: inactive
[4]
  Potency: inactive
[18]
  Potency: inactive
[5]
  Potency: inactive
[6]
  Potency: inactive
[7]
  Potency: 88.3 µM (active)
[9]
  Potency: inactive
[19]
  Potency: 42.5 µM (active) and 54.5 µM (active)
[20]; at 42.5 µM (top of the series)
  activity change, positive = activation: -23.4% (inactive)
[20]; at 92.4 µM (top of the series)
  activity change, positive = activation: -46.4% (inactive) and -41% (inactive)
[10]
  Potency: inactive
[11]
  Potency: 27.1 µM (active) and inactive
[12]
  Potency: inactive
[13]
  Potency: inactive
[14]
  Potency: 48.2 µM (active) and inactive
[15]
  Potency: 24.1 µM (active) and inactive
[16]
  Potency: inactive
[17]
  Potency: 24.1 µM (active) and 24.5 µM (active)
  max response: -20.4% (inactive)
